Source: PubChem
A selection: hits, their analogues and other compounds. The true share with any hit is near 4.8%.
HEK293 cAMP cs: counter-screen for TSHR agonists: cAMP increase in parental HEK293; Potency, µM (doses to about 57.1 µM), most hits filed as activators; 73,000 compounds, 2.5% hits; AID 938; parental HEK293 CNG cAMP sensor, membrane potential fluorescence; note: nearly all actives have a fitted effect of over 55% in size
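Counterscreen for endogenous-receptor signalling: CNG-channel HEK 293 cells report cAMP rise by membrane depolarization. After 60 min dye equilibration with 100 uM RO 20-1724, compounds incubated 30 min before bottom-read fluorescence at 590 nm.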
Caspase-1 inhib: allosteric or competitive inhibitors of human caspase-1; Caspase-1 enzyme, Ac-WEHD-AFC fluorogenic rate; 75,000 compounds, 0.03% hits; Potency, µM (highest dose often 57.5 µM), actives largely listed as inhibitors; AID 900
TSHR ag: TSH receptor (human) agonism; HEK293-CNG-TSHR cells (CNG channel as cAMP sensor), membrane potential dye, cAMP; Potency, µM (top dose mostly 57.1 µM), usual class: activators; P16473; 73,000 compounds, 0.48% hits; active = well fitted activation curve with a large enough effect in the main read-out, with a control signal flat, not every such curve was filed as active; inconclusive = small, poorly fitted or top-dose-only effect, or a change in a side signal; inactive = no such curve, though single readings can be large or run the other way; reference of the percent scale not stated here;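 note: the control signal comes from parental cells without the receptor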
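HEK 293 cells stably expressing TSHR and a cAMP-gated CNG channel; parental CNG-only cells as counterscreen. Cells preloaded 60 min with membrane potential dye plus 100 uM RO 20-1724, then compound 30 min; fluorescence read at 590 nm.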
ERK AVP inh: vasopressin-driven ERK pathway inhibition; Potency, µM (top dose mostly 57.5 µM), usual class: inhibitors; AID 995; HEK293-V1b, vasopressin-stimulated pERK AlphaScreen; 72,000 compounds, 0.99% hits; note: nearly all actives have a fitted effect of over 55% in size
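qHTS, compounds titrated on V1b-expressing HEK293 cells. Preincubation 30 min at 37C, vasopressin 25 nM for 5 min, lysis 10 min, bead incubation 5 hr at room temperature.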
Caspase-7 inhib: allosteric or competitive inhibitors of human caspase-7; P55210; recombinant caspase-7, Ac-DEVD-AFC fluorescence rate; Potency, µM (series often up to 57.5 µM), usual class: inhibitors; 75,000 compounds, 0.02% hits; active = well fitted inhibition curve with a large enough effect in the main read-out, with a control signal flat, not every such curve was filed as active; inconclusive = small, poorly fitted or top-dose-only effect, or a change in a side signal
15-hLO inh: blocks human 15-lipoxygenase activity; 74,000 compounds, 1.4% hits; purified 15hLO-1, xylenol orange hydroperoxide absorbance; Potency, µM (titrated, usually from 57.1 µM), actives largely listed as inhibitors; note: nearly all actives have a fitted effect of over 55% in size
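Inhibition is scored from a chromogenic endpoint. After 15 min enzyme-compound contact, arachidonic acid (50 uM final) reacts 6 min with 40 nM 15hLO-1 at room temperature, then Fe-XO reagent is added for 30 min and absorbance ratio recorded.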
Of the large screens only hits and unclear results are named; the others gave an inactive call; ! = not confirmed by another sample. Unless noted, calls come from the whole dose curve; as a rule, active = well fitted curve in the direction sought with a large enough effect; inconclusive = small, poorly fitted or top-dose-only effect, or another doubt; inactive = no such curve, though single readings can be large; an effect the other way counts as inactive or inconclusive.

COc1ccc(C(=O)N2CCN(c3ccc(C)c(C)c3)CC2)cc1OC	none (no result: ERK AVP inh)
Cc1ccc(N)cc1O	Caspase-1 inhib inconclusive, TSHR ag inconclusive
O=C(c1ccco1)N1CCC[C@@]2(CCN(C(c3ccccc3)c3ccccc3)C2)C1	HEK293 cAMP cs 15.8µM, TSHR ag inconclusive
COC(=O)[C@@]1(Cc2ccc(F)cc2)[C@H]2c3cc(C(=O)N(C)C)n(Cc4ccc(C)o4)c3C[C@H]2CN1C(=O)c1ccccc1	HEK293 cAMP cs 3.2µM, TSHR ag inconclusive (no result: 15-hLO inh)
O=C(c1cccc(C(=O)N2CCN(Cc3ccccc3)CC2)c1)N1CCN(Cc2ccccc2)CC1	HEK293 cAMP cs 1.3µM, TSHR ag inconclusive, ERK AVP inh inconclusive
Cc1ccc(C)c(S(=O)(=O)NC(CCC(N)=O)C(=O)O)c1 (stereo not given)	none
COc1ccc(C2C(C(=O)N3CCC(C)CC3)c3ccccc3C(=O)N2C)cc1 (stereo not given)	HEK293 cAMP cs inconclusive, TSHR ag inconclusive
COc1ccc(C(c2nnnn2Cc2cccs2)N2CCN(c3ccccc3F)CC2)cc1 (stereo not given)	HEK293 cAMP cs 20µM, TSHR ag inconclusive
C=COCC1CN2C(CCC(C)C2c2ccc(Br)cc2)C(=O)O1 (stereo not given)	HEK293 cAMP cs inconclusive, TSHR ag inconclusive
CCOC(=O)Nc1ccc2c(c1)Nc1ccccc1S2	TSHR ag inconclusive, 15-hLO inh 31.6µM
CCn1c(SCc2ccc(OC)cc2)nnc1-c1ccncc1	HEK293 cAMP cs 25.1µM, TSHR ag inconclusive
CN(C(=O)c1cc2nc(-c3ccco3)cc(C(F)(F)F)n2n1)C1CCCCC1	15-hLO inh 10µM (no result: ERK AVP inh)
Cc1cc(C(=O)CSc2nc(N)cc(N)n2)c(C)n1CCc1ccc(F)cc1	HEK293 cAMP cs inconclusive, TSHR ag inconclusive, ERK AVP inh 13µM
O=C(C1CCCCC1)N1CCC(c2nc3c(nnn3Cc3ccccc3Cl)c(=O)[nH]2)CC1	Caspase-7 inhib inconclusive
c1ccc(SCCSc2ccccc2)cc1	none
Cc1noc(C)c1C(=O)N1CCC2(CC1)CCN(C(c1ccccc1)c1ccccc1)CC2	TSHR ag 31.6µM
O=C(C1CCCCC1)N(Cc1ccccc1)c1ccccn1	none
CCCCc1nc2n[nH]c(N)c2c2c1CCC2	ERK AVP inh 15.8µM (no result: TSHR ag)
O=C(c1cc(-c2ccco2)on1)N1CCc2ccccc2C1	HEK293 cAMP cs inconclusive, TSHR ag inconclusive, 15-hLO inh 15.8µM
CC(=O)C(C)Oc1ccc2c3c(c(=O)oc2c1)CCCCC3 (stereo not given)	TSHR ag 25.1µM
CC(=O)OCC1OC(C#Cc2ccc(Br)cc2)C=CC1OC(C)=O (stereo not given)	none
Cn1c(/N=C/c2c(O)ccc3ccccc23)nc2ccccc21	TSHR ag inconclusive, 15-hLO inh 3.98µM
CCC(=O)Nc1nonc1-c1nc2ccccc2n1CC(C)C	HEK293 cAMP cs 25.1µM, TSHR ag inconclusive
COCCn1c(C(=O)N2CCCC2)cc2c1C[C@H]1CN(C(=O)c3ccccc3)[C@@](Cc3ccc(F)cc3)(C(=O)OC)[C@@H]21	HEK293 cAMP cs 13µM, TSHR ag inconclusive (no result: 15-hLO inh)
CC(=O)O[C@@H]1CC[C@]2(C)C(=C[C@@H]([C@@H]3C=C4C[C@@H](OC(C)=O)CC[C@]4(C)C4=C3[C@H]3C[C@@H]5O[C@@]6(CC[C@H](C)CO6)[C@@H](C)[C@@H]5[C@@]3(C)CC4)C3=C2CC[C@@]2(C)[C@H]4[C@@H](C)[C@]5(CC[C@H](C)CO5)O[C@@H]4C[C@H]32)C1	none
CSc1cccc(NC(=O)CSc2nc3ccccc3o2)c1	HEK293 cAMP cs inconclusive, TSHR ag inconclusive
Cc1nc(CC(=O)Nc2nc(-c3ccccc3)cs2)cs1	none
O=C(O)CCN=C1CCCc2ccccc2N1	none
OB(O)c1csc2ccccc12	HEK293 cAMP cs inconclusive, TSHR ag inconclusive
COc1ccccc1C1CC(=O)Nc2cc3c(cc21)OCCO3 (stereo not given)	none (no result: TSHR ag)
CC1(C)Cc2cccc(OCC(=O)O)c2O1	none
COCCn1c(=O)c(-c2cc(F)cc(F)c2)nc2cnc(N3CCOCC3)nc21	HEK293 cAMP cs inconclusive, TSHR ag inconclusive, Caspase-7 inhib inconclusive (no result: Caspase-1 inhib)
CCOc1ccc(Br)cc1S(=O)(=O)Nc1ccccc1N1CCOCC1	HEK293 cAMP cs inconclusive, TSHR ag inconclusive
CCOC(=O)N1CCN(C(=O)CN(c2ccc(Cl)c(C(F)(F)F)c2)S(C)(=O)=O)CC1	none
CN(C)C=NC(=O)/C(C#N)=C1\CCc2ccccc2N1	15-hLO inh 7.94µM
COc1ccc(CNC(=O)c2cnn3c(C(F)F)cc(C)nc23)cc1OC	ERK AVP inh inconclusive
C=CCn1c(SCc2nc3ccccc3c(=O)[nH]2)nnc1-c1cc2cc(Cl)ccc2o1	HEK293 cAMP cs 32µM, TSHR ag inconclusive
Cc1cccc(NC(=O)CN2C(=O)COc3ccc(Cl)cc32)c1	15-hLO inh 5.01µM
CN(CCc1ccc(Cl)c(Cl)c1)C[C@@H](O)COc1ccc(NS(C)(=O)=O)cc1	none
O=Cc1ccsc1B(O)O	none
COc1cc(OC)c2c(=O)c(-c3ccc4c(c3)OCO4)coc2c1	none (no result: HEK293 cAMP cs, TSHR ag)
CC(=O)NCCNc1nc(-c2cccc(C#N)c2)nc2ccccc12	none
CN(C)c1ccc(-c2nc(Nc3ccncc3)c3ccccc3n2)cc1	TSHR ag inconclusive, ERK AVP inh 15.8µM
O=C(c1ccccc1C(=O)N1CCN(c2ccc(F)cc2)CC1)N1CCN(c2ccc(F)cc2)CC1	ERK AVP inh 40µM
COC(=O)c1ccc(CSc2nc(C(F)(F)F)c3c(c2C#N)CCC3)o1	HEK293 cAMP cs inconclusive, Caspase-1 inhib inconclusive, TSHR ag inconclusive, ERK AVP inh inconclusive, 15-hLO inh 20µM
CCn1c(SCC(=O)Nc2ccccc2-c2ccccc2)nnc1-c1ccoc1C	HEK293 cAMP cs inconclusive, TSHR ag inconclusive
Clc1ccc(Cn2ncc3c(N4CCOCC4)ncnc32)cc1	none
Cc1cccc(N(C)C(=O)c2cc3cc4ccc(C)cc4nc3o2)c1	HEK293 cAMP cs 10µM, TSHR ag inconclusive
CSc1nsc(SC)c1NC(=O)OCC1CCCO1 (stereo not given)	none
C=C(C)C(=O)OCC1CN2C(CCC(C)C2c2ccc(Br)cc2)C(=O)O1 (stereo not given)	HEK293 cAMP cs 1.58µM!, TSHR ag inconclusive
CC(C)(C)n1nnnc1C(c1ccccc1F)N(Cc1ccco1)CC1CCCO1 (stereo not given)	HEK293 cAMP cs 12.6µM, TSHR ag inconclusive
FC(F)(F)c1ccccc1-c1nc(N2CCOCC2)c2ccccc2n1	HEK293 cAMP cs 1µM, TSHR ag inconclusive
Cc1cccc(NC(=O)CNc2cc(C)ccc2C)c1	none
Cc1ccc(C)c2[nH]c(=O)c(CN(CC3CCCO3)C(=O)NC3CCCCC3)cc12 (stereo not given)	HEK293 cAMP cs 4µM, TSHR ag inconclusive
O=Cc1cccc(Br)c1	none
COc1cccc(Cn2c(=O)c(-c3ccc(F)cc3)nc3cnc(N(C)C)nc32)c1	Caspase-7 inhib inconclusive (no result: Caspase-1 inhib)
CCOC(=O)c1ccccc1NC(=O)CN1C(=O)c2ccccc2S1(=O)=O	none
CC(c1ccccc1)N1CC(C(=O)N2CCN(c3ccccc3)CC2)CC1=O (stereo not given)	ERK AVP inh 25.1µM
CCn1c(SCC(=O)c2ccc(O)c(O)c2)nnc1-c1ccccc1OC	15-hLO inh 15.8µM (no result: TSHR ag)
